Values joined by “and” are separate entries in the source; they are usually repeats but may differ in a detail not shown here. Equal entries are not always repeated. Results filed as inconclusive are left out. Active and inactive are the calls of the source.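 How the source made its calls, unless noted: active means normalized viability below 100% at a tested concentration; inactive means the rest.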
What was measured:
[1] = system: Aerobactin synthetase IucA (Klebsiella pneumoniae); test: inhibition of K. pneumoniae IucA enzyme – biochemical, Tocris library, absorbance (AID 1345561; call rule not given here;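 further: 100% = enzyme without compound and 0% = no enzyme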); conditions: purified IucA enzyme assay, absorbance (OD) read-out; stronger effect = lower value;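 tested at 8 µM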
[2] = viability loss in pontine glioma line – cell-based, SU-DIPG-XIII, MIPE4.0, CellTiter-Glo, qHTS, dose response (AID 1347061; cut-off not given, nearly all actives have AC50 up to about 37 µM;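 further: cells exposed to compound for 48 hours before readout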); conditions: CellTiter-Glo ATP luminescence
[3] = viability loss in pontine glioma line – cell-based, JHH-DIPG-1, MIPE4.0, CellTiter-Glo, qHTS, dose response (AID 1347062; cut-off not given, nearly all actives have AC50 up to about 27 µM); conditions: JHH-DIPG-1 viability, CellTiter-Glo ATP luminescence
[4] = viability loss in pontine glioma line – cell-based, SU-DIPG-XIII, MIPE5.0, CellTiter-Glo, qHTS, dose response (AID 1347064; cut-off not given, nearly all actives have AC50 up to about 23 µM;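 on AC50: cells exposed to compound for 48 hours before the viability read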); conditions: CellTiter-Glo ATP luminescence
[5] = JHH-DIPG-1 glioma cell viability, MIPE5.0 library, CellTiter-Glo luminescence, qHTS (AID 1347067; cut-off not given, nearly all actives have AC50 up to about 26 µM;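 further: cells exposed to compound for 48 hours before readout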); conditions: JHH-DIPG-1 glioma viability, CellTiter-Glo ATP luminescence
[6] = viability loss with induced miR-34 in A549 – imaging, A549 dox-inducible miR-34, nuclei and caspase counts, primary screen (AID 1347080;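 active means compounds whose cell count with miR-34 switched on is under 0.7 times the count with it off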); conditions: A549 miR-34 inducible, Hoechst nuclei count, 48 h
[7] = compounds altering HSF1 focus formation in cells – imaging, Selleck Cancer Library (AID 1347162; in the data active means plate-normalised HSF1 focus index below about 0.46); conditions: human cells, HSF1 nuclear foci imaging, at 10 µM; SSMD: measured here: HSF1 foci SSMD mean; cell count: measured here: cell number; plate-normalised HSF1 focus index: stronger effect = lower value
[8] = drug combination growth inhibition, ovarian cancer – cell-based, oncology-focused library, rucaparib conditional, profiling panel (AID 1508598); conditions: patient-derived ovarian cancer cells, CellTiter-Glo viability, 144 h, stronger effect = lower value
[9] = galactose survival enhancers in mitochondrial complex I cybrids – cell-based, galactose medium, ATP luminescence, primary screen (AID 1645843;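 active means z-score of at least 1.8 in each of two replicates, scored against plate mean and spread of sample wells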;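 further: positive z means more ATP and so rescue of galactose-driven cybrid death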); conditions: complex I mutant cybrid cells, 72 h, stronger effect = higher value
[10] = growth inhibition of DIPG cells – cell-based, MIPE4.0 library, CellTiter-Glo luminescence, qHTS (AID 1347066; cut-off not given, nearly all actives have AC50 up to about 30 µM;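 further: cells exposed to compound for 48 hours before readout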); conditions: SU-DIPG-VI viability, CellTiter-Glo ATP luminescence
[11] = viability loss in pontine glioma line – cell-based, SU-DIPG-XVII, MIPE5.0, CellTiter-Glo, qHTS, dose response (AID 1347060; cut-off not given, nearly all actives have AC50 up to about 26 µM;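 further: cells exposed to compound for 48 hours before viability readout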); conditions: CellTiter-Glo ATP luminescence
[12] = viability loss in pontine glioma line – cell-based, SU-DIPG-XXV, MIPE5.0, CellTiter-Glo, qHTS, dose response (AID 1347065; cut-off not given, nearly all actives have AC50 up to about 26 µM;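 further: cells exposed to compound for 48 hours before ATP readout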); conditions: CellTiter-Glo ATP luminescence
[13] = viability loss in pontine glioma line – cell-based, SU-DIPG-IV, MIPE4.0, CellTiter-Glo, qHTS, dose response (AID 1347063; cut-off not given, nearly all actives have AC50 up to about 30 µM;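 further: compound exposure lasted 48 hours before the viability readout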); conditions: CellTiter-Glo ATP luminescence
[14] = growth inhibition of DIPG cells – cell-based, MIPE5.0 library, qHTS (AID 1347068; cut-off not given, nearly all actives have IC50 up to about 30 µM); conditions: SU-DIPG-XXV viability
[15] = stronger effect = lower value, cell number ratio, induced over uninduced
[16] = measured here: relative caspase fold change +Dox/-Dox
[17] = measured here: total cells with miR-34 induction, stronger effect = lower value
[18] = measured here: total cells without miR-34 induction
[19] = at 0.000305 µM, OCI-C5x cells, with rucaparib 10 µM, 100% = cells with rucaparib alone
[20] = at 0.000305 µM, OCI-C5x cells, without rucaparib
[21] = at 0.000305 µM, OCI-P5x cells, with rucaparib 20 µM, 100% = cells with rucaparib alone
[22] = at 0.000305 µM, OCI-P5x cells, without rucaparib
[23] = at 0.00122 µM, OCI-C5x cells, with rucaparib 10 µM, 100% = cells with rucaparib alone
[24] = at 0.00122 µM, OCI-C5x cells, without rucaparib
[25] = at 0.00122 µM, OCI-P5x cells, with rucaparib 20 µM, 100% = cells with rucaparib alone
[26] = at 0.00122 µM, OCI-P5x cells, without rucaparib
[27] = at 0.00488 µM, OCI-C5x cells, with rucaparib 10 µM, 100% = cells with rucaparib alone
[28] = at 0.00488 µM, OCI-C5x cells, without rucaparib
[29] = at 0.00488 µM, OCI-P5x cells, with rucaparib 20 µM, 100% = cells with rucaparib alone
[30] = at 0.00488 µM, OCI-P5x cells, without rucaparib
[31] = at 0.0195 µM, OCI-C5x cells, with rucaparib 10 µM, 100% = cells with rucaparib alone
[32] = at 0.0195 µM, OCI-C5x cells, without rucaparib
[33] = at 0.0195 µM, OCI-P5x cells, with rucaparib 20 µM, 100% = cells with rucaparib alone
[34] = at 0.0195 µM, OCI-P5x cells, without rucaparib
[35] = at 0.0781 µM, OCI-C5x cells, with rucaparib 10 µM, 100% = cells with rucaparib alone
[36] = at 0.0781 µM, OCI-C5x cells, without rucaparib
[37] = at 0.0781 µM, OCI-P5x cells, with rucaparib 20 µM, 100% = cells with rucaparib alone
[38] = at 0.0781 µM, OCI-P5x cells, without rucaparib
[39] = at 0.313 µM, OCI-C5x cells, with rucaparib 10 µM, 100% = cells with rucaparib alone
[40] = at 0.313 µM, OCI-C5x cells, without rucaparib
[41] = at 0.313 µM, OCI-P5x cells, with rucaparib 20 µM, 100% = cells with rucaparib alone
[42] = at 0.313 µM, OCI-P5x cells, without rucaparib
[43] = at 1.25 µM, OCI-C5x cells, with rucaparib 10 µM, 100% = cells with rucaparib alone
[44] = at 1.25 µM, OCI-C5x cells, without rucaparib
[45] = at 1.25 µM, OCI-P5x cells, with rucaparib 20 µM, 100% = cells with rucaparib alone
[46] = at 1.25 µM, OCI-P5x cells, without rucaparib
[47] = at 5 µM, OCI-C5x cells, with rucaparib 10 µM, 100% = cells with rucaparib alone
[48] = at 5 µM, OCI-C5x cells, without rucaparib
[49] = at 5 µM, OCI-P5x cells, with rucaparib 20 µM, 100% = cells with rucaparib alone
[50] = at 5 µM, OCI-P5x cells, without rucaparib

C[C@H](NC(=O)Cc1cc(F)cc(F)c1)C(=O)N[C@H](C(=O)OC(C)(C)C)c1ccccc1
8110: cell count [6, 17]
inactive: remaining activity [1] 99.3% | outcome [2] | outcome [3] | outcome [4] | outcome [5] | fold change [6, 15] 0.918 | plate-normalised HSF1 focus index [7] 1.11 | viability [8, 19] 103% | viability [8, 20] 116% | viability [8, 21] 110% | viability [8, 22] 111% | viability [8, 23] 103% | viability [8, 24] 117% | viability [8, 25] 109% | viability [8, 26] 107% | viability [8, 27] 108% | viability [8, 28] 126% | viability [8, 29] 106% | viability [8, 30] 111% | viability [8, 31] 103% | viability [8, 32] 119% | viability [8, 33] 110% | viability [8, 34] 102% | viability [8, 35] 115% | viability [8, 36] 117% | viability [8, 37] 107% | viability [8, 38] 101% | viability [8, 39] 106% | viability [8, 40] 125% | viability [8, 41] 102% | viability [8, 43] 116% | viability [8, 44] 117% | viability [8, 47] 120% | viability [8, 48] 120% | z-score [9] 0.56
8840: cell count [6, 18]
6880: cell count [7]
active: viability [8, 42] 99% | viability [8, 45] 84.1% | viability [8, 46] 85.6% | viability [8, 49] 75.1% | viability [8, 50] 78.3%
1.67: fold change [6, 16]
2.12: SSMD [7]

FC(F)(F)c1ccc(/C=C/c2nc(COc3ccc(CCCCn4ccnn4)cc3)co2)cc1
3770: cell count [6, 18]
4070: cell count [6, 17]
2.06: fold change [6, 16]
inactive: remaining activity [1] 112% | outcome [2] | outcome [3] | outcome [4] | outcome [10] | fold change [6, 15] 1.08 | z-score [9] -0.935

COc1cc2c(cc1O)CC[C@@H]1[C@@H]2CC[C@]2(C)[C@@H](O)CC[C@@H]12
0.815 and 0.616: fold change [6, 16]
1.78: SSMD [7]
inactive: remaining activity [1] 112% | fold change [6, 15] 1.15 and 1.13 | plate-normalised HSF1 focus index [7] 1.07 | z-score [9] 0.06 and 0.18
2270 and 1440: cell count [6, 18]
7300: cell count [7]
2600 and 1620: cell count [6, 17]
active: AC50 [11] 1.32 µM | AC50 [12] 1.48 µM | AC50 [5] 3.72 µM

C[C@H](NC(=O)c1sccc1OCc1ccc(Cl)cc1)c1ccccc1
active: AC50 [13] 18.7 µM | AC50 [4] 11.8 µM | AC50 [12] 16.6 µM | AC50 [5] 18.6 µM
4320: cell count [6, 17]
1.01: fold change [6, 16]
inactive: remaining activity [1] 124% | outcome [14] | fold change [6, 15] 1.09 | z-score [9] -1.04
3970: cell count [6, 18]

CC(C)c1onc(-c2c(Cl)cccc2Cl)c1COc1ccc(/C=C/c2cccc(C(=O)O)c2)c(Cl)c1
active: viability [8, 19] 95.7% | viability [8, 21] 90.8% | viability [8, 22] 87.3% | viability [8, 24] 97.6% | viability [8, 25] 99.3% | viability [8, 26] 89.4% | viability [8, 28] 97.6% | viability [8, 30] 91.9% | viability [8, 32] 98.1% | viability [8, 34] 98.8% | viability [8, 35] 99.7% | viability [8, 38] 97.9% | viability [8, 39] 97.6% | viability [8, 40] 97.8% | viability [8, 44] 97.1% | viability [8, 47] 76.1% | viability [8, 48] 89.5% | viability [8, 49] 99.6% | viability [8, 50] 98.8%
inactive: remaining activity [1] 99.1% | outcome [2] | outcome [3] | fold change [6, 15] 0.989 | plate-normalised HSF1 focus index [7] 1.11 | viability [8, 20] 107% | viability [8, 23] 107% | viability [8, 27] 103% | viability [8, 29] 102% | viability [8, 31] 101% | viability [8, 33] 100% | viability [8, 36] 105% | viability [8, 37] 104% | viability [8, 41] 106% | viability [8, 42] 100% | viability [8, 43] 102% | viability [8, 45] 103% | viability [8, 46] 101% | z-score [9] -0.665
1.32: fold change [6, 16]
6870: cell count [7]
5650: cell count [6, 18]
2.06: SSMD [7]
5590: cell count [6, 17]

— PubChem BioAssay
